Experimental findings from PubChem BioAssay are described below.

SMILES strings stand for the structures. The source made the active and inactive calls.

Assay [1] is described as follows: small molecules captured by biotinylated probe aFSTL3 – biochemical, small-molecule microarray, fluorescence 635/667, stem cell growth factor project, primary screen (AID 1064).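 Note: measures binding of the biotinylated anti-FSTL3 antibody to printed compounds.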 Conditions: higher = more signal.
A short description of assay [2]: binders from COS7 lysate, DM2A8 probe, primary screen, torsin A project, cell lysate, small-molecule microarray, fluorescence 635/667 (AID 1065). Conditions: higher = more signal, COS7 lysate expressing mutant human TOR1A.
The nature of assay [3]: small molecules captured by biotinylated probe aFGF2 – biochemical, small-molecule microarray, fluorescence 635/667, stem cell growth factor project, primary screen (AID 1067).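 Note: measures binding of biotinylated aFGF2 protein to printed compounds on slides; z-score merges feature fluorescence and signal-to-noise across triplicate slides.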 The settings on record: higher = more signal.
Assay [4] is described as follows: small molecules captured by biotinylated probe aFGF10 – biochemical, small-molecule microarray, fluorescence 635/667, stem cell growth factor project, primary screen (AID 1071).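 Note: score merges 667 nm spot intensity and signal to noise from triplicate slides.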 Conditions: higher = more signal.
For assay [5], the target named is Neurogenic locus notch homolog protein 2 (Homo sapiens) (UniProt Q04721). Description: small molecules binding Notch2 protein – biochemical, small-molecule microarray, 635 nm fluorescence, stem cell growth factors, primary screen (AID 1073). Conditions: higher = more signal.
Assay [6] concerns the target Pro-neuregulin-1, membrane-bound isoform (Homo sapiens) (UniProt Q02297). Description: small molecules binding neuregulin-1 protein – biochemical, small-molecule microarray, fluorescence 635/667, psychiatric disease protein project, primary screen (AID 1075).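 Note: score combines 667 nm spot fluorescence with signal to noise.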 The settings on record: NRG1 binding, 635 nm fluorescence, higher = more signal.
In assay [7] the test system is Neuregulin-1 EGF-like domain. In words: small molecules binding NRG1 EGF domain – biochemical, small-molecule microarray, 635 nm fluorescence, primary screen (AID 1081).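 Note: binding of the protein to compounds printed on small-molecule microarray slides.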 The settings on record: higher = more signal.
Assay [8] in a line: FRG1 expression reporter modulators in myotubes – cell-based, C2C12 myotubes, firefly/Renilla luciferase, luminescence, FRG1 inhibition for FSHD, primary screen (AID 1084). Conditions: FRG1 promoter luciferase, higher = more signal, called active from +8 up or from −8 down.
Assay [9] in a line: small molecules captured by biotinylated probe aFST – biochemical, small-molecule microarray, fluorescence 635/667, stem cell growth factor project, primary screen (AID 1086).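 Note: score merges 667 nm fluorescence with signal-to-noise of each printed compound spot.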 The settings on record: higher = more signal.
Assay [10] in a line: binders of probe aHhip on microarray, primary screen, stem cell growth factor project, biochemical, small-molecule microarray, fluorescence 635/667 (AID 1087).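 Note: score merges spot fluorescence at 667nm with spot signal to noise ratio.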 The settings on record: higher = more signal.
In assay [11] the test system is PRMT1 (protein arginine N-methyltransferase 1). Description: small molecules binding arginine methyltransferase PRMT1 – biochemical, small-molecule microarray, 635 nm fluorescence, primary screen (AID 1088).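 Note: binding of Prmt1 protein to compounds spotted on small-molecule microarray slides.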 The settings on record: higher = more signal.
Assay [12] in a line: growth effects on S. cerevisiae YJM789 – YJM789 clinical isolate, OD600, 24 h, basal, primary screen (AID 1089).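 Note: growth of clinical yeast isolate S. cerevisiae YJM 789 seeded 1000 cells per well; test concentration not given here.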 The settings on record: higher = more signal, called active from +8 up or from −8 down.
Assay [13] is described as follows: S. pombe growth modifiers, basal conditions – strain 972, OD600, 24 h, no modulator, primary screen (AID 1090).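 Note: basal condition with compound alone and no growth modifier present; test concentration not given here.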 Conditions: S. pombe 972 growth, higher = more signal, called active from +8 up or from −8 down.
Assay [14] can be described thus: budding yeast growth modifiers under rapamycin – strain BY4716, OD600, 96 h, primary screen (AID 1091). Note: test concentration not given here. The settings on record: S. cerevisiae BY4716 + rapamycin, higher = more signal, called active from +8 up or from −8 down.
Assay [15] has as its target Torsin-1A-interacting protein 2 (Homo sapiens) (UniProt Q8NFQ8). In words: small molecules binding lysate-expressed LULL1 – cell lysate, human LULL1 lysate, 635/667 nm fluorescence, primary screen (AID 1092).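 Note: probe is lysate of COS7 cells overexpressing human LULL1; score merges per-feature 667 nm fluorescence with signal-to-noise.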 The settings on record: small-molecule microarray, hLULL1 lysate binding, 635 nm fluorescence; higher = more signal.
Assay [16] is described as follows: optical density change of DRC41 E. coli – strain DRC41, OD650, 24 h, E. coli filamentation project, primary screen (AID 1093).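 Note: MC1000 strain lacking acrAB efflux and sulA so SOS filamentation is blocked; test concentration not given here.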 The settings on record: E. coli DRC41 growth, higher = more signal, called active from +8 up or from −8 down.
Assay [17] can be described thus: probe aLefty2 binding to arrayed compounds – biochemical, biotinylated probe, 635/667 nm fluorescence, primary screen (AID 1094).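 Note: score merges spot fluorescence near 667 nm with spot signal-to-noise ratio.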 The settings on record: small-molecule microarray, higher = more signal.
For assay [18], the system named is Noggin (protein binding on small-molecule microarray). Description: small molecules binding Noggin protein – biochemical, 635/667 nm fluorescence, primary screen (AID 1095).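 Note: score merges 667 nm feature fluorescence with signal to noise over triplicate slides.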 Conditions: 635 nm fluorescence, higher = more signal.
The target of assay [19] is Neurogenic locus notch homolog protein 3 (Homo sapiens) (UniProt Q9UM47). In words: small molecules binding NOTCH3 protein – biochemical, 635/667 nm fluorescence, primary screen (AID 1096). Conditions: small-molecule microarray, 635 nm fluorescence, higher = more signal.
A short description of assay [20]: probe aEGFR binding to arrayed compounds – biochemical, biotinylated probe, 635/667 nm fluorescence, primary screen (AID 1097).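 Note: probe is a biotinylated anti-EGFR antibody binding compounds printed on slides; score combines fluorescence near 667 nm and signal to noise of each spot.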 The settings on record: small-molecule microarray, higher = more signal.

Chain of Pro-neuregulin-1, membrane-bound isoform (Homo sapiens) (Q02297 whole entry, looked up, the tested form may be a part, canonical isoform): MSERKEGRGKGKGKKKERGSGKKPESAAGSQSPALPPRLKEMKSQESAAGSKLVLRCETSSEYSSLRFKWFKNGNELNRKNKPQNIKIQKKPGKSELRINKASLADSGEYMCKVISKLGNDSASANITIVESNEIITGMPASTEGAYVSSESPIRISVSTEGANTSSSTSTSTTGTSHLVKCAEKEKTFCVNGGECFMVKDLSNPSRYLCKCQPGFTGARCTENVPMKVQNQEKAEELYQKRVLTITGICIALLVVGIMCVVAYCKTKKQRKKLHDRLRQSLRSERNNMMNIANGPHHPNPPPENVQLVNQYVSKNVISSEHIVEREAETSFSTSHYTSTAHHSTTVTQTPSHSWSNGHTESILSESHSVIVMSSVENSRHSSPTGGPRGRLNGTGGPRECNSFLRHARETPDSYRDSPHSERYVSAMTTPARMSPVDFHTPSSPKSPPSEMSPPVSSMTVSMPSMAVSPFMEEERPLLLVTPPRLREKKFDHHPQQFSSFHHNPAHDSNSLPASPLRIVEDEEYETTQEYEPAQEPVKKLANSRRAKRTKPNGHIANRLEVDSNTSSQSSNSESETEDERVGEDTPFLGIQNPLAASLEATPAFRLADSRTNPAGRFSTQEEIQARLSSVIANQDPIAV
Chain of Torsin-1A-interacting protein 2 (Homo sapiens) (Q8NFQ8 whole entry, looked up): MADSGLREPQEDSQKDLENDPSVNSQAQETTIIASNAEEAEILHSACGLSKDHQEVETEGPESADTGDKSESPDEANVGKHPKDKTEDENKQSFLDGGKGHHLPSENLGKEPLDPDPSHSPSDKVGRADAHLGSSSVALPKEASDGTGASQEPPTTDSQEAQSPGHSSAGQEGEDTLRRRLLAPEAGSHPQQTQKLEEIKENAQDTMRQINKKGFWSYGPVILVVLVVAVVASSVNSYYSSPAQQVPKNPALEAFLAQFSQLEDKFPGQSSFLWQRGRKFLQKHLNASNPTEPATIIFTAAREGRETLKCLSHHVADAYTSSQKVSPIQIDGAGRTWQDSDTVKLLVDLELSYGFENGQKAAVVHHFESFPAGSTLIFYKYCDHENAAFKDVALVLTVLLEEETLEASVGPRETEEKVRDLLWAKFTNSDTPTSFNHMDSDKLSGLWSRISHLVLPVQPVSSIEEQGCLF
Chain of Neurogenic locus notch homolog protein 3 (Homo sapiens) (Q9UM47 whole entry, looked up): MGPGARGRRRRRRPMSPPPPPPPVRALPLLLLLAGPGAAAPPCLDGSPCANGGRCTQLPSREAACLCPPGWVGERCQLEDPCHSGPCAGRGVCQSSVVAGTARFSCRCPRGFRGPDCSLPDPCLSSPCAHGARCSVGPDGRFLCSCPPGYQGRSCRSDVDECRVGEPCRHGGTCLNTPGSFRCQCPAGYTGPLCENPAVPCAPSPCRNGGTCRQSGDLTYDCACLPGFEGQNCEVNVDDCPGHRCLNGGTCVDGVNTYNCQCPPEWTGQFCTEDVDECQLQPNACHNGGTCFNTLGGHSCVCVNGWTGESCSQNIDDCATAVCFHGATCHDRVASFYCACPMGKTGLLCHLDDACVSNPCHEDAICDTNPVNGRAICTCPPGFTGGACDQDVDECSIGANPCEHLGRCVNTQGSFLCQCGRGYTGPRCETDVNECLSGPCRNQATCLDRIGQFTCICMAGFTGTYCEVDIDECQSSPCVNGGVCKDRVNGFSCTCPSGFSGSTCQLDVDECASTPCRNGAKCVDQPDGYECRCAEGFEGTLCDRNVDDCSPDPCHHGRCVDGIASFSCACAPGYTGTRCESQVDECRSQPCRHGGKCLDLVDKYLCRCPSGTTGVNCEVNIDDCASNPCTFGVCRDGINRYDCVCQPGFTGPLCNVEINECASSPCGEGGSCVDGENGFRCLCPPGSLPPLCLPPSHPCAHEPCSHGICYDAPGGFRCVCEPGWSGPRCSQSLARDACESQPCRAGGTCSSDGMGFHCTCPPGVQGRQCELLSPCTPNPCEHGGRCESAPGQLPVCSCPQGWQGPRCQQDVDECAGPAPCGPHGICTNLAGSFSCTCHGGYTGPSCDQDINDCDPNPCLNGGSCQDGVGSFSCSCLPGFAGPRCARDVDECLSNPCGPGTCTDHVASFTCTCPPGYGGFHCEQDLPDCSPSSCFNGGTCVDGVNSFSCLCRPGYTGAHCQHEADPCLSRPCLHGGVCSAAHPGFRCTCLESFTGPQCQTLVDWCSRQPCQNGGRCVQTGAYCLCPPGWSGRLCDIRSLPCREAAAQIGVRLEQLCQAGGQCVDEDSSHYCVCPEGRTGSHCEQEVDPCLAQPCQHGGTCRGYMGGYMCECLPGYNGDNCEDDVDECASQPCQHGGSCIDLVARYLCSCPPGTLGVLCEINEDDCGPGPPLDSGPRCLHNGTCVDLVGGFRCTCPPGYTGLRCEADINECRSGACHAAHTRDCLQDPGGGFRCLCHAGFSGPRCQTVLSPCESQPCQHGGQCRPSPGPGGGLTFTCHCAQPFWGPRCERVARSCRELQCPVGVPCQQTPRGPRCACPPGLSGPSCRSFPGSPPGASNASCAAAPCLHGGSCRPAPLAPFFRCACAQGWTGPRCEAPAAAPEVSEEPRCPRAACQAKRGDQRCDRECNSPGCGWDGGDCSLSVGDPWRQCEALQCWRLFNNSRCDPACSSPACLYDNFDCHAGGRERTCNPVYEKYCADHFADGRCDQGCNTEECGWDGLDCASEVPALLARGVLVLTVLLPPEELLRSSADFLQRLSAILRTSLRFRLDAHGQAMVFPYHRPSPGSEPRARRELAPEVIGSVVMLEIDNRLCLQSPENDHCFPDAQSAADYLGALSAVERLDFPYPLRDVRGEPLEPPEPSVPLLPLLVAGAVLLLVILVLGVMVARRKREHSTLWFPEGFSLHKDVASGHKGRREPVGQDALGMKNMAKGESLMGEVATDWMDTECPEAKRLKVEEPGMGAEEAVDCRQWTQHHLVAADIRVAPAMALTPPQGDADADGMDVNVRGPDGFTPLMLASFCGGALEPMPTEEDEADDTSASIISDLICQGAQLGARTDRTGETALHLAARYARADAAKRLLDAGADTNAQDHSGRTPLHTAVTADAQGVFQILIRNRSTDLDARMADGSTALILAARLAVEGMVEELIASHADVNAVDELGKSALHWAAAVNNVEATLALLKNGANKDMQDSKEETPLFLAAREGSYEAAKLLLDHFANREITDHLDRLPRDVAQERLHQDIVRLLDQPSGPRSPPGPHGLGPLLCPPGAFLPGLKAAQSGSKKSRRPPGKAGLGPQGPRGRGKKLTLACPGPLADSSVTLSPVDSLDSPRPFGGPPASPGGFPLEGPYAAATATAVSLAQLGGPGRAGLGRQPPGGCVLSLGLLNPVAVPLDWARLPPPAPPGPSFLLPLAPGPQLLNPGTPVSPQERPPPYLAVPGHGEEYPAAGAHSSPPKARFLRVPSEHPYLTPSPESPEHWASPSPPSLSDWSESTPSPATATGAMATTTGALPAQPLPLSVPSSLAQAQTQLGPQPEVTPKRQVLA

Consider `O=C(NCCO)C1=C[C@H](Oc2ccccc2I)[C@@H](O)[C@H](N(Cc2ccco2)C(=O)Cc2ccccc2)C1`, for which the composite z-score in assay [1] is 0.0391; in [2], 0.208; in [3], -0.112; in assay [4], 0.236; in [5], 0.299; in [6], -0.352. Besides, the composite z-score in assay [7] was -0.473; in assay [9], -0.0165; in assay [10] it was 0.12; in [11] it was -0.0355; in [15], -0.298; in [17], -0.0279. Also, the composite z-score in [18] is 0.535; in assay [19], 0.271; in [20], -0.0767. For the same compound, the z-score was 0.157 (inactive) in assay [8]; 0.528 (inactive) in assay [12]; 0.0689 (inactive) in assay [13]; 0.279 (inactive) in assay [14]; -0.546 (inactive) in [16].

On to `COc1ccc([Si](C)(C)[C@H]2[C@H](CC(=O)N3Cc4ccccc4C[C@H]3CO)O[C@@]3(C(=O)N(Cc4cccc(N5CCC5=O)c4)c4ccccc43)[C@@H]2C)cc1`, for which the composite z-score in [1] is -0.26; in [2], 0.479; in assay [3] it was -0.07; in [4], 0.726; in assay [5] it was 0.793; in assay [6] it was 0.871. The composite z-score was 1.29 in assay [7]; 0.256 in assay [9]; -0.13 in [10]; 1.57 in assay [11]; 2.26 in assay [15]; -0.12 in assay [17]. Moreover, the composite z-score amounted to 0.914 in [18], 1.06 in assay [19] and 0.0478 in assay [20]. Further, the z-score in [8] is -2.41 (inactive); in assay [12] it was -0.441 (inactive); in [13] it was 0.716 (inactive); in assay [14], 1.98 (inactive); in [16], 0.192 (inactive).

Take `CCCC[C@H]1OB(O)C[C@H]2C1=C(COC)Cn1c(=O)n(-c3ccccc3)c(=O)n12`: the composite z-score is -0.516 in assay [1]; 0.107 in [2]; -0.157 in [3]; 0.392 in assay [4]; 0.325 in assay [5]; -0.19 in assay [6]. The composite z-score in assay [7] is 0.484; in assay [9], 0.199; in [10], -0.236; in [11], 0.601; in assay [15], 0.814; in assay [17], -0.208. Besides, the composite z-score in [18] is 0.0562; in [19] it was 0.121; in assay [20], -0.137. The z-score in [8] was 0.103 (inactive); in assay [12], 0.461 (inactive); in assay [13], 0.19 (inactive); in assay [14], -0.386 (inactive); in [16] it was 0.498 (inactive).

Turning to `[N-]=[N+]=NCc1ccccc1C[C@]1(C(N)=O)COC(c2ccc(OCCCO)cc2)=N1`, the composite z-score in assay [1] is 0.293; in [2], 2.02; in [3] it was -0.0805; in assay [4], -0.101; in assay [5], 0.63; in [6] it was 1.59. Also, the composite z-score was found to be 1.03 in [7]; 0.847 in assay [9]; 0.154 in assay [10]; 0.945 in [11]; 3.1 in assay [15]; 0.0567 in [17]. Moreover, the composite z-score was -0.572 in assay [18], 0.31 in assay [19] and 0.0641 in [20]. In addition, the z-score in assay [8] is -1.41 (inactive); in [12], -4.72 (inactive); in assay [13], -1.09 (inactive); in [14], -1.19 (inactive); in assay [16], 1.95 (inactive).

Consider `Cc1ccc([C@@H]2C[C@@H](Sc3ccccc3)[C@H](C(=O)O)CN2S(=O)(=O)c2ccc(C)cc2)cc1`, for which the composite z-score is -0.0057 in assay [1]; 0.414 in [2]; 0.0512 in assay [3]; 0.983 in assay [4]; 1.59 in assay [5]; 1.57 in assay [6]. The composite z-score in [7] came out at 1.35; in assay [9] it was 0.936; in [10], 0.0373; in [11] it was 1.54; in assay [15], 3.53; in [17] it was 0.141. Besides, the composite z-score in assay [18] is 0.339; in assay [19], 1.08; in assay [20], 0.0082. For the same compound, the z-score in assay [8] was -3.65 (inactive); in assay [12] it was -0.337 (inactive); in [13] it was 0.565 (inactive); in assay [14], -0.787 (inactive); in assay [16], -0.773 (inactive).
